# Assay results as given in PubChem BioAssay.
# Active and inactive are the calls of the source.
# Key:
# [1] = test system: PRMT1 (protein arginine N-methyltransferase 1); experiment: small molecules binding arginine methyltransferase PRMT1 – biochemical, small-molecule microarray, 635 nm fluorescence, primary screen (AID 1088); conditions: higher = more signal;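 also: binding of Prmt1 protein to compounds spotted on small-molecule microarray slides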
# [2] = growth effects on S. cerevisiae YJM789 – YJM789 clinical isolate, OD600, 24 h, basal, primary screen (AID 1089); conditions: higher = more signal, called active from +8 up or from −8 down;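 also: growth of clinical yeast isolate S. cerevisiae YJM 789 seeded 1000 cells per well; test concentration not given here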
# [3] = S. pombe growth modifiers, basal conditions – strain 972, OD600, 24 h, no modulator, primary screen (AID 1090);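 also: basal condition with compound alone and no growth modifier present; test concentration not given here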; conditions: S. pombe 972 growth, higher = more signal, called active from +8 up or from −8 down
# [4] = budding yeast growth modifiers under rapamycin – strain BY4716, OD600, 96 h, primary screen (AID 1091); also: test concentration not given here; conditions: S. cerevisiae BY4716 + rapamycin, higher = more signal, called active from +8 up or from −8 down
# [5] = target: Torsin-1A-interacting protein 2 (Homo sapiens) (UniProt Q8NFQ8); experiment: small molecules binding lysate-expressed LULL1 – cell lysate, human LULL1 lysate, 635/667 nm fluorescence, primary screen (AID 1092); conditions: small-molecule microarray, hLULL1 lysate binding, 635 nm fluorescence; higher = more signal;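 also: probe is lysate of COS7 cells overexpressing human LULL1; score merges per-feature 667 nm fluorescence with signal-to-noise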
# [6] = optical density change of DRC41 E. coli – strain DRC41, OD650, 24 h, E. coli filamentation project, primary screen (AID 1093);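 also: MC1000 strain lacking acrAB efflux and sulA so SOS filamentation is blocked; test concentration not given here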; conditions: E. coli DRC41 growth, higher = more signal, called active from +8 up or from −8 down
# [7] = probe aLefty2 binding to arrayed compounds – biochemical, biotinylated probe, 635/667 nm fluorescence, primary screen (AID 1094); conditions: small-molecule microarray, higher = more signal;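 also: score merges spot fluorescence near 667 nm with spot signal-to-noise ratio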
# [8] = test system: Noggin (protein binding on small-molecule microarray); experiment: small molecules binding Noggin protein – biochemical, 635/667 nm fluorescence, primary screen (AID 1095); conditions: 635 nm fluorescence, higher = more signal;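 also: score merges 667 nm feature fluorescence with signal to noise over triplicate slides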
# [9] = target: Neurogenic locus notch homolog protein 3 (Homo sapiens) (UniProt Q9UM47); experiment: small molecules binding NOTCH3 protein – biochemical, 635/667 nm fluorescence, primary screen (AID 1096); conditions: small-molecule microarray, 635 nm fluorescence, higher = more signal
# [10] = probe aEGFR binding to arrayed compounds – biochemical, biotinylated probe, 635/667 nm fluorescence, primary screen (AID 1097); conditions: small-molecule microarray, higher = more signal;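 also: probe is a biotinylated anti-EGFR antibody binding compounds printed on slides; score combines fluorescence near 667 nm and signal to noise of each spot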
# [11] = test system: Plasmodium falciparum Sir2 (PF13_0152, Sir2A); experiment: Plasmodium falciparum Sir2A binding compounds – biochemical, small-molecule microarray, 635 nm fluorescence, primary screen (AID 1098); conditions: fluorescence 635 nm, higher = more signal;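 also: score merges spot fluorescence intensity with its signal-to-noise ratio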
# [12] = probe aDKK1 binding to arrayed compounds – biochemical, biotinylated probe, 635/667 nm fluorescence, primary screen (AID 1099); conditions: small-molecule microarray, higher = more signal;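 also: score merges 667nm spot fluorescence with signal to noise across triplicate slides; reference of the scale not given here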
# [13] = probe aCHRDL2 binding to arrayed compounds – biochemical, biotinylated probe, 635/667 nm fluorescence, primary screen (AID 1100); conditions: small-molecule microarray, higher = more signal
# [14] = change in splice reporter luminescence, either direction, cell-based, HEK293, spliceosome inhibition project, primary screen (AID 1101); conditions: HEK293 splicing luciferase reporter, 24 h, higher = more signal, called active from +8 up or from −8 down;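 also: HEK293 cells carrying a splicing-competent luciferase reporter gene; test concentration not given here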
# [15] = target: Fibroblast growth factor 10 (Homo sapiens) (UniProt O15520); experiment: compounds binding fibroblast growth factor 10 – biochemical, small-molecule microarray, 635 nm fluorescence, primary screen (AID 1102); conditions: FGF10 binding, fluorescence 635 nm, higher = more signal
# [16] = test system: glycogen synthase kinase-3 (GSK3A per assay name; protocol says GSK3B); experiment: compounds binding glycogen synthase kinase-3 – biochemical, small-molecule microarray, 635 nm fluorescence, GSK3A, primary screen (AID 1103); conditions: fluorescence 635 nm, higher = more signal; also: the record names both GSK3A and GSK3B
# [17] = target: Epidermal growth factor receptor (Homo sapiens) (UniProt P00533); experiment: compounds binding epidermal growth factor receptor – biochemical, small-molecule microarray, 635 nm fluorescence, primary screen (AID 1104); conditions: EGFR binding, higher = more signal;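 also: score merges 667 nm emission intensity with spot signal to noise over triplicate slides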
# [18] = target: Follistatin-related protein 3 (Homo sapiens) (UniProt O95633); experiment: compounds binding follistatin-related protein 3 – biochemical, small-molecule microarray, 635 nm fluorescence, primary screen (AID 1105); conditions: FSTL3 binding, higher = more signal;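 also: score merges emission near 667 nm and signal to noise per printed spot across three slides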
# [19] = target: Dickkopf-related protein 1 (Homo sapiens) (UniProt O94907); experiment: small molecules binding DKK1 protein – biochemical, small-molecule microarray, 635 nm fluorescence scan, primary screen (AID 1106); conditions: higher = more signal;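 also: score merges emission near 667 nm with signal to noise over three replicate slides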
# [20] = test system: Inhibin beta A chain (activin A); experiment: small molecules binding activin A – biochemical, small-molecule microarray, 635 nm fluorescence scan, primary screen (AID 1107); conditions: INHBA, higher = more signal;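 also: mouse activin A protein probed at 4.33 µg/mL on printed slides; score merges bound-protein fluorescence near 667 nm with spot signal-to-noise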
# Torsin-1A-interacting protein 2 (Homo sapiens), sequence (Q8NFQ8 whole entry, looked up): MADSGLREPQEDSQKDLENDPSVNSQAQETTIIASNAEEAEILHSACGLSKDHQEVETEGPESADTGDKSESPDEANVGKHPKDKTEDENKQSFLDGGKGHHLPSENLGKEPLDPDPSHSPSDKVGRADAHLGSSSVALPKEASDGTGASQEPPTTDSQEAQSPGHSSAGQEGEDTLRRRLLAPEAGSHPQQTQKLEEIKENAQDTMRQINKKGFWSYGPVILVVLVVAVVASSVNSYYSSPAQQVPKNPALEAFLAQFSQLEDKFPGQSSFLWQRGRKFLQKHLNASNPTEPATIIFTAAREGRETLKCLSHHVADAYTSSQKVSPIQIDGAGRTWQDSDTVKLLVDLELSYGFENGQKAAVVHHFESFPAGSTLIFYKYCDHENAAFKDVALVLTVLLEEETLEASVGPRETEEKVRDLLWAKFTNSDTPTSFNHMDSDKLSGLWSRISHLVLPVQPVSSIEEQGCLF
# Follistatin-related protein 3 (Homo sapiens), sequence (O95633 whole entry, looked up): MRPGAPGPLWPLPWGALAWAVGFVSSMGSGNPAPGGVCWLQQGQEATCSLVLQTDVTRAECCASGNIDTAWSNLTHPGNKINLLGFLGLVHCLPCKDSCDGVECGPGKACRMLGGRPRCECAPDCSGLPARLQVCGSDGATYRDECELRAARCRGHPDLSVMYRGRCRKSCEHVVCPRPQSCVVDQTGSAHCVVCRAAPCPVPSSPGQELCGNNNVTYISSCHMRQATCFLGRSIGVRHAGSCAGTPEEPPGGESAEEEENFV
# Epidermal growth factor receptor (Homo sapiens), sequence (P00533 whole entry, looked up): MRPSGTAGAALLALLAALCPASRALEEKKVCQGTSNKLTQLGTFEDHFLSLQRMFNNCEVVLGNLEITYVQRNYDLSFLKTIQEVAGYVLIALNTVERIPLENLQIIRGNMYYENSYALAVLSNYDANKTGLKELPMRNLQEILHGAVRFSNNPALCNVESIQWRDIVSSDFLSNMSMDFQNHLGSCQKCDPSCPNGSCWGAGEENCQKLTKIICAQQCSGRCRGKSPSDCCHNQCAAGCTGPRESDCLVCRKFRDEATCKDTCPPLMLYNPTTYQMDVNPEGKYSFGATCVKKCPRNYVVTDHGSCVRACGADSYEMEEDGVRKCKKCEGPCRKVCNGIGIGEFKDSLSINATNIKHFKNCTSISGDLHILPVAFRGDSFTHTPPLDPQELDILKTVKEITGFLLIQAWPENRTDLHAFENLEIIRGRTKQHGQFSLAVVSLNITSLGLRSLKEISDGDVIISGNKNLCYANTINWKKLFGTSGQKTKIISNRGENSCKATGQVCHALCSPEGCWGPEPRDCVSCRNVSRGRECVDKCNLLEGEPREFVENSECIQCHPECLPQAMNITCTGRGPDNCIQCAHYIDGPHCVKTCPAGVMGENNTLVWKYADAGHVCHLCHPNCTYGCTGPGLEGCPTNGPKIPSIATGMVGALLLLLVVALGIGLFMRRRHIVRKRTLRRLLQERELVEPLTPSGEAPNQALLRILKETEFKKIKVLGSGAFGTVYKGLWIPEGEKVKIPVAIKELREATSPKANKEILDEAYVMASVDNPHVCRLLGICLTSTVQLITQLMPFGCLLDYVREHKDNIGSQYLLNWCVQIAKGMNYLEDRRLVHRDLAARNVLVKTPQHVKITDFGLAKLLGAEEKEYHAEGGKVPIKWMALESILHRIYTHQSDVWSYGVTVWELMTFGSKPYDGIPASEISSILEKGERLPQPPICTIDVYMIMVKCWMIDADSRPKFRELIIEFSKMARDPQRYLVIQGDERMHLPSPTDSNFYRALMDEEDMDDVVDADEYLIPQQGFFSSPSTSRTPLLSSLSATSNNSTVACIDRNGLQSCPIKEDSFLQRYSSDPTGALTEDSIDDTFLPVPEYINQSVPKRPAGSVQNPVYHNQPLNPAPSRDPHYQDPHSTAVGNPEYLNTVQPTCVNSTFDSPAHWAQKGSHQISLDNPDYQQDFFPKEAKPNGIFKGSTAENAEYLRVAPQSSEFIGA
# Dickkopf-related protein 1 (Homo sapiens), sequence (O94907 whole entry, looked up): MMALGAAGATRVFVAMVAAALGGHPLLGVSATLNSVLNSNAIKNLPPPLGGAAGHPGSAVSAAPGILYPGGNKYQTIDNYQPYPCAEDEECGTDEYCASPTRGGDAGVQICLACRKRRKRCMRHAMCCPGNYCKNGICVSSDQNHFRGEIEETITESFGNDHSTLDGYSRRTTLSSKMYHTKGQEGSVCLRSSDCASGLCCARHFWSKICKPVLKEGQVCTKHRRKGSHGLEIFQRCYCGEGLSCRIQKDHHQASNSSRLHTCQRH
# Fibroblast growth factor 10 (Homo sapiens), sequence (O15520 whole entry, looked up): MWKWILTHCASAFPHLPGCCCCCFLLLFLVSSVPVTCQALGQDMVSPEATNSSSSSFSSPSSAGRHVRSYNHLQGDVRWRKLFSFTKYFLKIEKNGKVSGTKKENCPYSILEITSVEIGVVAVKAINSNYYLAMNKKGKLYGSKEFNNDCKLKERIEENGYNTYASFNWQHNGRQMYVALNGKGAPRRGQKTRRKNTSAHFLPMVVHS
# Neurogenic locus notch homolog protein 3 (Homo sapiens), sequence (Q9UM47 whole entry, looked up): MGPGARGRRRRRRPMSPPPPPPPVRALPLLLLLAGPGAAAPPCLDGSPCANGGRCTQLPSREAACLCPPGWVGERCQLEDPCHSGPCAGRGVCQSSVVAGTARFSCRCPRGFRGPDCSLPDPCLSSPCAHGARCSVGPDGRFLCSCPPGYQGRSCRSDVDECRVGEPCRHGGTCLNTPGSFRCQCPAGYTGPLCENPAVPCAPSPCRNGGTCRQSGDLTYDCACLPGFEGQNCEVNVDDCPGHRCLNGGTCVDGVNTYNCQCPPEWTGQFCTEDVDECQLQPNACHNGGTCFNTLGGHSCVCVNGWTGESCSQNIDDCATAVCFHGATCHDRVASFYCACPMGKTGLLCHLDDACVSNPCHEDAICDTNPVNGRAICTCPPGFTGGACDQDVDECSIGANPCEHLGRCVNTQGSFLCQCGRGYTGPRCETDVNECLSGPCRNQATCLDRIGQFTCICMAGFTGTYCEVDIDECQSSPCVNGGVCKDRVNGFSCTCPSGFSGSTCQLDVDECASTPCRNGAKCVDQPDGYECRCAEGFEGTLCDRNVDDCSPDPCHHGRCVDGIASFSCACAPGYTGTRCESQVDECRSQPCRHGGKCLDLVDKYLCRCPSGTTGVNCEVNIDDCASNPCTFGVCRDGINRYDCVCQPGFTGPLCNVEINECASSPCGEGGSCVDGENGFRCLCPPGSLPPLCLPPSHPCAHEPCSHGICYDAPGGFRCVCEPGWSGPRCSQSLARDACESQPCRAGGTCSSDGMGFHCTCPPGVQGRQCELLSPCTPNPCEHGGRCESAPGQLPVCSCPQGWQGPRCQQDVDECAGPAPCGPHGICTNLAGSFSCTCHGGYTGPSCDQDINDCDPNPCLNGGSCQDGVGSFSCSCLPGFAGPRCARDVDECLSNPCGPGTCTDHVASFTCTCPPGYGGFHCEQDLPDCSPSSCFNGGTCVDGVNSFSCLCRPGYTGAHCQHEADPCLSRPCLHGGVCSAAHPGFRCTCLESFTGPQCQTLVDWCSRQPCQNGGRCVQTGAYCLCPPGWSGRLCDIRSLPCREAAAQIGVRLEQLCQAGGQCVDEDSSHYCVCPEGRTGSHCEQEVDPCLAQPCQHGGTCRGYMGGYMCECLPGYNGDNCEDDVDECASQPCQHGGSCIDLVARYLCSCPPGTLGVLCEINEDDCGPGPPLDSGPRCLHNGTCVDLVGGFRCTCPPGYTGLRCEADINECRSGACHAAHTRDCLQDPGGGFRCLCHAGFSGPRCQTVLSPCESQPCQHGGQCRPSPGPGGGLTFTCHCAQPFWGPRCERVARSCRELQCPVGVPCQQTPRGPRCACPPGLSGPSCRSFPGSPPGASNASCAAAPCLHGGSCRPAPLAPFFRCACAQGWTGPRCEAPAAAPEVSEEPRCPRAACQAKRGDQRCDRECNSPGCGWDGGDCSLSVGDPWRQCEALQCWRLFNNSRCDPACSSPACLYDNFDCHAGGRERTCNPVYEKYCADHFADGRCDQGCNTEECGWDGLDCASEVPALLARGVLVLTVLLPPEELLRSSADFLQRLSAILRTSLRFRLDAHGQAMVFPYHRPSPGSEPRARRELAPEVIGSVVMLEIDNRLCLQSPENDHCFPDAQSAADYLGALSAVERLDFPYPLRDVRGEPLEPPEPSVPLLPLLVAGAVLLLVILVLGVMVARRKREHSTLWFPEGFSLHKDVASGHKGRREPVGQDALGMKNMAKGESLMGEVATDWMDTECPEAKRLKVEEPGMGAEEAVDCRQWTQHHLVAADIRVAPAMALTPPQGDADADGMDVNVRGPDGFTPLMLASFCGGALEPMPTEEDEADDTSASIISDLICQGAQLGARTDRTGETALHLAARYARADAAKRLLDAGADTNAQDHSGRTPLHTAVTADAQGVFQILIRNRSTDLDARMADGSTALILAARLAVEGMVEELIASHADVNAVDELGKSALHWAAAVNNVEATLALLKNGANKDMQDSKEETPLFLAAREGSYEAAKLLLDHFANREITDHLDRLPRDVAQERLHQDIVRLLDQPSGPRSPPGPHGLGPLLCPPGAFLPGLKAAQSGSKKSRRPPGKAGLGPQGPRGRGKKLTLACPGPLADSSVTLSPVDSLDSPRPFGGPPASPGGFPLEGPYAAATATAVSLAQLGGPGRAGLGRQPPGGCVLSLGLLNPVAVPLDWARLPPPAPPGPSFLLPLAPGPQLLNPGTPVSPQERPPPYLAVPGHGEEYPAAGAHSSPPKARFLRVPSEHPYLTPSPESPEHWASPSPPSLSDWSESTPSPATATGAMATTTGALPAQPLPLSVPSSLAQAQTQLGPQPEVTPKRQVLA
SMILES,composite z-score [1],z-score [2],z-score [3],z-score [4],composite z-score [5],z-score [6],composite z-score [7],composite z-score [8],composite z-score [9],composite z-score [10],composite z-score [11],composite z-score [12],composite z-score [13],z-score [14],composite z-score [15],composite z-score [16],composite z-score [17],composite z-score [18],composite z-score [19],composite z-score [20]
CC[C@@H]1C=C(C(=O)O)[C@H](c2cccc3ccccc23)N1S(=O)(=O)c1ccc(C)cc1,0.479,-0.118 (inactive),1.49 (inactive),-0.168 (inactive),3,-0.428 (inactive),-0.0537,0.0891,0.814,-0.0356,0.819,0.0149,0.0792,0.756 (inactive),0.51,0.466,0.294,0.495,0.153,1.02
O=C1OCCC/C=C\[C@H]2OC34C=CCN(c5ccc6ccccc6c5)C(=O)[C@H]3N(CCCCCO)C(=O)[C@@H]4C12 (stereo not given in full),-1.23,-1.56 (inactive),-1.52 (inactive),-0.419 (inactive),-1.77,-0.72 (inactive),-0.156,-0.766,-0.359,-0.13,0.227,-0.319,0.364,-0.447 (inactive),-0.862,-1.35,-0.756,-0.613,-0.974,0.633
COc1cc2c(cc1O)C(c1cccs1)N(Cc1cccc(OC(F)(F)F)c1)CC2 (stereo not given),1.46,-2.16 (inactive),-8.15 (active),-2.63 (inactive),2.1,-0.878 (inactive),-0.0785,-0.648,0.108,-0.139,1.77,-0.293,0.154,0.965 (inactive),-0.153,-0.0228,-0.0017,0.105,-0.183,1.41
O=C1C2C=CC(C(O)c3ccc(-c4ccccc4)s3)N(Nc3ccccc3)C2C(=O)N1c1ccccc1 (stereo not given),1.26,-0.307 (inactive),1.63 (inactive),0.355 (inactive),4.34,-0.579 (inactive),0.0711,0.182,1.11,-0.0565,1.5,0.753,0.953,1.1 (inactive),0.722,0.808,-0.0664,1.03,-0.632,0.845
O=C1OCC=C[C@H]2OC34C=CCN(CCN5CCOCC5)C(=O)[C@H]3N(CCO)C(=O)[C@@H]4[C@@H]12 (stereo not given in full),1.15,-0.674 (inactive),-0.537 (inactive),-0.12 (inactive),0.431,-0.653 (inactive),-0.417,0.928,0.534,-0.139,1.47,-0.0283,-0.224,0.308 (inactive),-0.787,0.0559,-0.14,0.241,-0.0563,0.0758
O=C1C2C=CC(C(O)c3ccc4c(c3)OCO4)N(Nc3ccc([N+](=O)[O-])cc3)C2C(=O)N1c1ccccc1 (stereo not given),0.66,-0.664 (inactive),0.484 (inactive),1.36 (inactive),1.97,-0.245 (inactive),-0.222,-0.0077,0.777,0.006,1.73,-0.0669,-0.162,-0.0322 (inactive),0.67,0.675,0.342,0.381,0.207,0.278
C=CCNC(=O)[C@H]1[C@@H]2C(=O)O[C@@H](c3ccccc3)[C@@H](c3ccccc3)N2[C@@H](c2ccc(OCCO)cc2)[C@]12C(=O)Nc1ccc(C#CCC(C(=O)OC)C(=O)OC)cc12,1.56,1.63 (inactive),1.79 (inactive),5.79 (inactive),2.74,0.0251 (inactive),0.187,0.608,1.08,-0.004,1.25,0.313,0.655,0.279 (inactive),1.29,1.09,0.787,1.25,0.83,0.559
[N-]=[N+]=NCc1ccccc1C[C@@]1(C(=O)NCC(O)CO)N=C(c2ccc(OCCCO)cc2)O[C@@H]1c1ccccc1 (stereo not given in full),0.303,-0.213 (inactive),-0.272 (inactive),-0.37 (inactive),3.21,0.627 (inactive),0.202,-0.962,-1.12,0.0061,0.048,1.15,1.22,-0.195 (inactive),-0.181,-0.538,-0.455,-1.3,-1.58,0.377
C=CCN1Cc2ccccc2[C@@H]2OC(c3ccc(OCCCO)cc3)=N[C@]2(CCS(=O)(=O)c2ccccc2)C1=O,1.55,0.863 (inactive),1.45 (inactive),3.51 (inactive),3.35,0.953 (inactive),0.0642,0.704,1.01,-0.0261,1.53,0.205,0.825,0.211 (inactive),1.4,1.32,1.01,1.43,1.41,1.1
CC(C)CN1C(=O)[C@@]2(c3ccc([N+](=O)[O-])cc3)CC(=O)N(C3CCCCC3)[C@@H]2c2ccc(CO)cc21,-1.13,0.0926 (inactive),0.612 (inactive),-1.78 (inactive),-0.709,0.733 (inactive),-0.113,-1.13,-0.626,-0.261,0.103,-0.0495,0.867,0.256 (inactive),-0.935,-1.27,-1.31,-1.21,-1.38,0.294
COCC(=C=CC[C@H](O)c1ccccc1OCCO)CCO,0.43,-0.594 (inactive),-0.5 (inactive),-0.127 (inactive),1.8,0.309 (inactive),0.0041,0.698,0.318,-0.1,1.52,0.0439,-0.423,0.338 (inactive),0.919,0.485,-0.865,0.612,0.274,0.564
